# Screens (PubChem)
# Shown are actives, neighbours in structure and some others; about 3.7% of the full set was active somewhere.
# tim10-1 inh = tim10-1 yeast growth inhibition; S. cerevisiae tim10-1 ts strain growth, BacTiter-Glo, 24 h; inhibition, % at 20 µM; 330,000 compounds, 2.2% hits;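 active = inhibition of at least 40%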;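 also: mutant grown at 25 °C; 0% = DMSO wells with yeast and 100% = wells holding no yeast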
# PfHsp90 yeast 2 = growth inhibition of yeast expressing Plasmodium Hsp90; S. cerevisiae expressing PfHsp90, BacTiter-Glo ATP, 48 h; yeast lacking PDR1 and PDR3 efflux regulators; 310,000 compounds, 0.32% hits; inhibition, % at 9.4 µM;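 active = every replicate shows inhibition above about 80%, whatever the replicate mean, limit read from the data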;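 also: 0% = DMSO neutral controls and 100% = 20 µM radicicol positive controls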
# tim23-1 inh = growth inhibitors of tim23-1 mutant yeast. inhibition, % at 20 µM. S. cerevisiae tim23-1 growth, BacTiter-Glo luminescence, 24 h. 330,000 compounds, 1.3% hits;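 active = growth inhibition of the mutant yeast at or above 50%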;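 also: temperature-sensitive mutant grown at 25 °C; plate controls were DMSO-treated mutant yeast for no effect and medium wells lacking yeast for full effect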
# TIM10 inh = inhibits growth of TIM10 yeast strain; S. cerevisiae TIM10 strain growth, BacTiter-Glo luminescence, 24 h; inhibition, % at 10 µM; 330,000 compounds, 1.4% hits;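 active = inhibition of 40% or more at the single tested concentration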;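 also: wild-type TIM10 isogenic control strain grown at permissive 25 °C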
# NALP3 yeast inh = NALP3 inhibition in yeast; Yeast reconstituted NLRP3/ASC/caspase-1, beta-gal luminescence, 24 h; inhibition, % at 10 µM; 330,000 compounds, 0.39% hits; AID 2825;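 active = inhibition of 50% or more; inactive = inhibition below 50%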;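 also: plate controls were induced DMSO wells for no effect and uninduced yeast grown without galactose for full effect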
# tim10-1 confirm = tim10-1 yeast growth inhibition, confirmed; shares compounds with tim10-1 inh; 7,400 compounds, 56% hits; inhibition, % at 20 µM; S. cerevisiae tim10-1 ts strain growth, BacTiter-Glo, 24 h;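 active = inhibition of yeast growth at or above a set limit in either of two repeat tests at 20 µM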;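 also: tim10-1 mutant grown at permissive 25 °C to find synthetic lethal compounds; 0% = DMSO yeast wells and 100% = medium wells without yeast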
# TIM10 conf = TIM10 yeast growth inhibition, confirmed. shares compounds with TIM10 inh. S. cerevisiae tim10 strain growth, BacTiter-Glo luminescence, 24 h. inhibition, % at 10 µM. 4,600 compounds, 63% hits;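 active = inhibition of yeast growth at or above a set limit in either of two replicates at 10 µM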;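 also: this counterscreen used the strain with wild-type TIM10; 0% = yeast with DMSO and 100% = medium wells lacking yeast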
# tim23-1 confirm = confirmation of tim23-1 mutant yeast growth inhibitors. shares compounds with tim23-1 inh. S. cerevisiae tim23-1 growth, BacTiter-Glo luminescence, 24 h. inhibition, % at 20 µM. 4,400 compounds, 83% hits;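 active = inhibition above about 39% in either of two replicate wells at 20 µM, limit read from the data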;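 also: temperature-sensitive tim23-1 mutant grown at 25 °C; 0% = DMSO wells with yeast and 100% = medium wells without yeast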
# Active calls of the source: *; ? = inconclusive; nt = not tested or not shown.
SMILES,tim10-1 inh,PfHsp90 yeast 2,tim23-1 inh,TIM10 inh,NALP3 yeast inh,tim10-1 confirm,TIM10 conf,tim23-1 confirm
O=C1CCNc2ccc(-c3ccccc3)cc21,17,7,12,5,0,nt,nt,nt
O=[N+]([O-])c1nn(-c2ccc3c(c2)OCCO3)n(O)c1=NC1CCCCCC1,53*,-19,56*,55*,26,56*,45*,48*
Clc1ccc(-c2cccs2)nn1,-12,-11,24,-20,10,nt,nt,nt
O/N=C/c1cc(Br)ccc1OCc1ccc(F)cc1,41*,-28,59*,33,-8,34*,nt,31*
N#C/C(=C\c1ccncc1)c1nc2ccccc2[nH]1,17,-11,25,-3,20,nt,nt,nt
O=C(Nc1nnc(S(=O)(=O)N2CCCCCC2)s1)c1ccccc1F,47*,1,56*,31,1,32*,nt,55*
Cc1onc(-c2ccccc2Cl)c1C(=O)N1CCCCC1,4,0,9,15,11,nt,nt,nt
CS(=O)(=O)N1CCn2c1nc1ccccc12,-1,14,5,2,-11,nt,nt,nt
O=C(C1=C(O)/C(=C/c2ccc(O)cc2)CCC1)C(F)(F)F,50*,-2,52*,17,12,16,nt,59*
COc1ccc(C(=O)NC(=S)NCCc2ccccc2)cc1,17,-11,2,1,9,nt,nt,nt
NS(=O)(=O)c1ccc(NC(=O)c2ccc(CNS(=O)(=O)c3cc(C(F)(F)F)ccc3Cl)cc2)cc1,11,4,20,-22,5,nt,nt,nt
O=C(N/N=C\c1ccc(O)c([N+](=O)[O-])c1)C1COc2ccccc2O1 (centres undefined),5,0,11,9,-34,nt,nt,nt
COc1ccc(C(=O)/C=C/Sc2nc3ccccc3o2)cc1,50*,4,75*,38,13,38*,nt,66*
CCC(C)NC(=O)c1nn(Cc2ccccc2)c(=O)c2ccccc12 (centres undefined),1,11,17,13,17,nt,nt,nt
O=C(c1ccc(-c2ccc([N+](=O)[O-])cc2)o1)N1CCCCCCC1,59*,-55,76*,63*,3,55*,69*,53*
CN1c2ccccc2C(C)(C)C12C=Cc1cc(O)ccc1O2 (centres undefined),52*,nt,55*,43*,16,41*,42*,52*
COc1cc(/C=C(\C#N)C(=O)NCC2CCCO2)ccc1OC(=O)c1ccco1 (centres undefined),40*,nt,64*,34,12,34*,nt,53*
O=C(/C=C/c1ccccc1)Nc1scc(-c2ccccc2)c1C(=O)O,nt,25,nt,nt,nt,nt,nt,nt
COc1ccc(-c2nc3n(c(=O)c2C#N)CCCS3)cc1,7,-4,-12,8,2,nt,nt,nt
Cc1ccc(C(=O)Oc2cc(N)n(S(=O)(=O)c3ccc(C)cc3)n2)cc1,38,17,35,14,5,nt,nt,nt
O=C(NCCO)c1cccc2c1-c1ccccc1C2=O,1,-7,-2,3,2,nt,nt,nt
O=C(NCC(=O)N1CCN(c2ccccc2F)CC1)c1ccc(Br)o1,-33,17,-1,-4,16,nt,nt,nt
CCOC(=O)C1CCN(S(=O)(=O)c2ccc(NC(=O)c3ccco3)cc2)CC1,69*,3,65*,66*,1,62*,55*,69*
Cc1ccc2c(c1)c1ccc3c(c1n2C)C(=O)C=CC3=O,63*,?,73*,63*,37,56*,94*,42*
Oc1c(Br)cc(Br)cc1/C=N/c1nc2c(s1)CCCC2,53*,74,76*,42*,30,28,30,91*
SMILES,tim10-1 inh,PfHsp90 yeast 2,tim23-1 inh,TIM10 inh,NALP3 yeast inh,tim10-1 confirm,TIM10 conf,tim23-1 confirm
O=[N+]([O-])c1ccc(N=Nc2ncc[nH]2)cc1,45*,-5,52*,44*,45,31,33*,-24
N#Cc1sc(NCc2cccc(Cl)c2)nc1Cl,58*,-50,69*,44*,19,49*,43*,57*
O=C(CS(=O)c1ccc(C(F)(F)F)cc1[N+](=O)[O-])Oc1ccc(Cl)cc1 (centres undefined),47*,-7,70*,55*,-13,47*,36*,67*
O=c1c2c(-c3cccs3)csc2ncn1-c1ccc(Br)cc1,42*,nt,59*,17,18,35*,nt,48*
COc1ccc(/C=C2/CCc3ccccc3C2=O)cc1CN1CCOCC1,13,17,25,26,30,nt,nt,nt
CCCCN1C(=O)/C(=C2\SC(N3CCCCC3)=NC2=O)c2ccccc21,32,-33,38,28,18,nt,nt,nt
COc1ccc(CN(C2CCCC2)S(=O)(=O)c2ccc(-n3cnnn3)cc2)cc1OC,28,11,-4,-13,14,nt,nt,nt
CN1CCN(S(=O)(=O)c2ccc(NC(=O)c3ccccc3F)cc2)CC1,-12,10,-10,0,15,nt,nt,nt
Cc1ccc(NS(=O)(=O)c2cccc(C(=O)N3CCN(c4ncccn4)CC3)c2)cc1,-10,20,-1,-1,-1,nt,nt,nt
N/C(Cc1ccc([N+](=O)[O-])cc1)=N\OC(=O)COc1cccc2ccccc12,64*,-12,60*,76*,10,73*,72*,91*
CCSc1ncc(/C=N/Nc2ccc(Cl)cc2)n1C,46*,nt,70*,-29,35,6,nt,63*
Nc1ccc(C(=O)Nc2ccccc2C(=O)O)cc1,16,nt,17,14,1,nt,nt,nt
CC(=O)Nc1ccc(S(=O)(=O)N2CCN(c3cc(C)ccc3C)CC2)cc1,60*,2,54*,35,-5,49*,nt,47*
O=C(Nc1cccc2cccnc12)c1ccccc1Cl,9,nt,13,13,6,nt,nt,nt
O=C(Nc1cccc(Cl)c1)Nc1cccc(Cl)c1,1,-10,18,7,11,nt,nt,nt
COc1ccc(/C(N)=N/OC(=O)CCCc2ccccc2)cc1OC,29,6,6,6,21,nt,nt,nt
O=C1NC(=S)S/C1=C/c1ccc(N2CCOCC2)o1,-1,7,-1,7,7,nt,nt,nt
